Data as given in paper PMC7862700, “An all-to-all approach to the identification of sequence-specific readers for epigenetic DNA modifications on cytosine”.

How the values were obtained:
Assay in all cases: DAPPL (digital affinity profiling via proximity ligation, sequencing); 10 mM Tris-HCl pH 7.5, 50 mM NaCl, 1 mM DTT, 4% glycerol, room temperature, 30 min; GST-TFs on glutathione beads, 16-mer random dsDNA library, 0.1% formaldehyde crosslink after washing; high values mean tight binding
[1] = target: T1, FEV (Homo sapiens, UniProt Q99581 1-238); conditions: protein: recombinant; tags: N-terminal GST; dsDNA, one strand shown
T1 sequence: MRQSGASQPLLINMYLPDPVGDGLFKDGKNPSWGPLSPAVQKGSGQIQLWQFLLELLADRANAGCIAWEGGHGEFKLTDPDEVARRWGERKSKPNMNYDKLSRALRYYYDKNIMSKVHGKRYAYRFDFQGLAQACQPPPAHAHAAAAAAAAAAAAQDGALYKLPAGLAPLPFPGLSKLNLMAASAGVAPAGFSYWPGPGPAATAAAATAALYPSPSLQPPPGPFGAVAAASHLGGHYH
Summary of the method: (§1)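 Human transcription factors fused to GST were expressed in yeast, captured on glutathione beads, given DNA barcodes and pooled with a GST-only negative control. Pools were incubated with 200 nmole of a 16-mer random double-stranded DNA library in Tris/NaCl/DTT/glycerol buffer at room temperature for 30 min. They were then washed, crosslinked with 0.1% formaldehyde, proximity-ligated (BsaI/T4 ligase, 1 h, 37 °C), PCR-amplified and sequenced on an Illumina NextSeq500. Binding signal is each 6-mer's read frequency for a factor divided by its frequency for the GST control.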

[2] = target: ETV5 (Homo sapiens, UniProt P41161 1-510); conditions: protein: recombinant; tags: N-terminal GST; dsDNA, one strand shown
Sequence of ETV5 (P41161 whole entry): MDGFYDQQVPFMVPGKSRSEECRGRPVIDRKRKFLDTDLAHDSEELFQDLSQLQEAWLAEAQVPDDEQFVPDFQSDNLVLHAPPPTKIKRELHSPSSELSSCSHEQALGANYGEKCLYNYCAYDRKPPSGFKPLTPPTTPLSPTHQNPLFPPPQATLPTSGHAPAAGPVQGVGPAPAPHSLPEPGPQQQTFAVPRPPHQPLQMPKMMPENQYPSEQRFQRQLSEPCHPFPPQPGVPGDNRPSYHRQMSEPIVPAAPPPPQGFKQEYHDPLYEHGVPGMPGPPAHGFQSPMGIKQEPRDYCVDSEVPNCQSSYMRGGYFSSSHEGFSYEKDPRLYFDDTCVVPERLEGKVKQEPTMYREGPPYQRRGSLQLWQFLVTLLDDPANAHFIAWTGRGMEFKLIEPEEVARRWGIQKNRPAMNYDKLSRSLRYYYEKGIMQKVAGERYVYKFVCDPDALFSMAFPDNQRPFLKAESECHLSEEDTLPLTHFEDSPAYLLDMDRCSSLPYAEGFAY
Summary of the method: as §1

[3] = target: HSF1 (Homo sapiens, UniProt Q00613 1-529); conditions: protein: recombinant; tags: N-terminal GST; chain copies: 3; dsDNA, one strand shown
Sequence of HSF1 (Q00613 whole entry): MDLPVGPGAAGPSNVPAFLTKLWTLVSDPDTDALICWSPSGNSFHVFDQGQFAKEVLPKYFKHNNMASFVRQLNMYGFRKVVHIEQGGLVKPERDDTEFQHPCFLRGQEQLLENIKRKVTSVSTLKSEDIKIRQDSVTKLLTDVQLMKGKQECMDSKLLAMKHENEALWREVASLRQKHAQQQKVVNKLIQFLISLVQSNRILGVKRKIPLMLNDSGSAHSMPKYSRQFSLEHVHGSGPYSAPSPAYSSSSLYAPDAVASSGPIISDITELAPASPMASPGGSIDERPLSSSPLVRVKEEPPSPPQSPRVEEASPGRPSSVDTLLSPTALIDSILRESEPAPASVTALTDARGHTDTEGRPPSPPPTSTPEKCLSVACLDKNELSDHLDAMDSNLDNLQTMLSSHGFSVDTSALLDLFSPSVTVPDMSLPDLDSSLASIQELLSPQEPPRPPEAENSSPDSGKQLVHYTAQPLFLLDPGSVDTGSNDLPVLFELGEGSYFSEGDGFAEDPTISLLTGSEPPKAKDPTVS
Summary of the method: as §1

[4] = target: T2, SPIC (Homo sapiens, UniProt Q8N5J4 1-248); conditions: protein: recombinant; tags: N-terminal GST; dsDNA, one strand shown
T2 sequence: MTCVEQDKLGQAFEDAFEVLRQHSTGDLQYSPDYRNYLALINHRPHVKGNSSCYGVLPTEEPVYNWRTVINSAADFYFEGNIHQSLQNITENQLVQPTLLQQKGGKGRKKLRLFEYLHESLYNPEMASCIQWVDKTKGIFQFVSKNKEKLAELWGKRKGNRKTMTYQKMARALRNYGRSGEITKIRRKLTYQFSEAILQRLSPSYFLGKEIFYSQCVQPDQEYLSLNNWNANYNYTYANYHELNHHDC
Summary of the method: as §1

[5] = target: ELF4 (Homo sapiens, UniProt Q99607 1-663); conditions: protein: recombinant; tags: N-terminal GST; dsDNA, one strand shown
Sequence of ELF4 (Q99607 whole entry): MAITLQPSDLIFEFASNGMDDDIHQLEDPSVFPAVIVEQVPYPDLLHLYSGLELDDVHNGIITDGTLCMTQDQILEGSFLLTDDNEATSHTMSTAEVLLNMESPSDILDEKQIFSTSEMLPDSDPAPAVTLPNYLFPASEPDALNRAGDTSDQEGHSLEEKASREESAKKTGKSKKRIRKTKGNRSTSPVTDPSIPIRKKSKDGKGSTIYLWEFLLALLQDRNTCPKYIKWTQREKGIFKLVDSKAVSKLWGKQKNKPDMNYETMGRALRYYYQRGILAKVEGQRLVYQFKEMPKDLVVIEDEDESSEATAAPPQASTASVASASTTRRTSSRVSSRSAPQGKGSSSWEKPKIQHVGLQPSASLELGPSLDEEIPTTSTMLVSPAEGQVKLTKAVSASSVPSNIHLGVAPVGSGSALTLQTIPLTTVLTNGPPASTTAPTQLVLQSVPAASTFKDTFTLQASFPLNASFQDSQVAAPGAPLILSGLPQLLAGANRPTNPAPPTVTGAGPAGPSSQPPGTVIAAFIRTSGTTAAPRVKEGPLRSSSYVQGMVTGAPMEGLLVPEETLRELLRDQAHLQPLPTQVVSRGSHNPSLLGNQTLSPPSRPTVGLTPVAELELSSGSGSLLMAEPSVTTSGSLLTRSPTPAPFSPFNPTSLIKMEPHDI
Summary of the method: as §1

[6] = target: T3, ELK4 (Homo sapiens, UniProt P28324-2 1-405); conditions: protein: recombinant; tags: N-terminal GST; dsDNA, one strand shown
T3 sequence: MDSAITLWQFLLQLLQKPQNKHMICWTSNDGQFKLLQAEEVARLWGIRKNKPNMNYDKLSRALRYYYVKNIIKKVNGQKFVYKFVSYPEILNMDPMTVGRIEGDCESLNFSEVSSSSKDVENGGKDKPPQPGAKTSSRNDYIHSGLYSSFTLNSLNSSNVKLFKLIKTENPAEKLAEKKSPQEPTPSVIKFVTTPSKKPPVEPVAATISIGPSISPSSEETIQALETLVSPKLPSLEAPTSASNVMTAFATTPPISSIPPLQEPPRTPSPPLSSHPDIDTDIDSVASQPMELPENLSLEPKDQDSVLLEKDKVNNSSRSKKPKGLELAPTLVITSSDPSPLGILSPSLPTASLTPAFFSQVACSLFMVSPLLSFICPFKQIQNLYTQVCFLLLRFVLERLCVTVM
Summary of the method: as §1

[7] = target: T4, ETV2 (Homo sapiens, UniProt O00321 1-342); conditions: protein: recombinant; tags: N-terminal GST; dsDNA, one strand shown
T4 sequence: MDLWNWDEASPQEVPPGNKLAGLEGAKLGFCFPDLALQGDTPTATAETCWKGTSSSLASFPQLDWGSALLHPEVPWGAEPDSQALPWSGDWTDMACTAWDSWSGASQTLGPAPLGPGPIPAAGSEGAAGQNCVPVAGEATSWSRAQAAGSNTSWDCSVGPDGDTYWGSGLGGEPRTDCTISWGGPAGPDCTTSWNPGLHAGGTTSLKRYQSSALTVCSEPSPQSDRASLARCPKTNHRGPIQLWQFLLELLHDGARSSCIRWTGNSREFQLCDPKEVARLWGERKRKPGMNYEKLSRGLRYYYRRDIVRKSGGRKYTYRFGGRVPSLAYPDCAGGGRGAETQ
Summary of the method: as §1

[8] = target: T5, ELF3 (Homo sapiens, UniProt P78545 1-371); conditions: protein: recombinant; tags: N-terminal GST; dsDNA, one strand shown
T5 sequence: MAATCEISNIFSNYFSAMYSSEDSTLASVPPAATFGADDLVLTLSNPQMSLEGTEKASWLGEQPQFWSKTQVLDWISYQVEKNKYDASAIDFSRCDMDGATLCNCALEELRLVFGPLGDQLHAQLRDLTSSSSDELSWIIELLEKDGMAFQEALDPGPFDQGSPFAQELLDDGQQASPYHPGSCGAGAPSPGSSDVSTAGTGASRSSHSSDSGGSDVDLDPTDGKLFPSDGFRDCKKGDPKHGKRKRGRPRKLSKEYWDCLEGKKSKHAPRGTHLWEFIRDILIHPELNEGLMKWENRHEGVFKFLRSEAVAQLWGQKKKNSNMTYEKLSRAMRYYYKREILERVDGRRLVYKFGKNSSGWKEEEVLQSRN
Summary of the method: as §1

[9] = target: CRX (Homo sapiens, UniProt O43186 1-299); conditions: protein: recombinant; tags: N-terminal GST; dsDNA, one strand shown
Sequence of CRX (O43186 whole entry): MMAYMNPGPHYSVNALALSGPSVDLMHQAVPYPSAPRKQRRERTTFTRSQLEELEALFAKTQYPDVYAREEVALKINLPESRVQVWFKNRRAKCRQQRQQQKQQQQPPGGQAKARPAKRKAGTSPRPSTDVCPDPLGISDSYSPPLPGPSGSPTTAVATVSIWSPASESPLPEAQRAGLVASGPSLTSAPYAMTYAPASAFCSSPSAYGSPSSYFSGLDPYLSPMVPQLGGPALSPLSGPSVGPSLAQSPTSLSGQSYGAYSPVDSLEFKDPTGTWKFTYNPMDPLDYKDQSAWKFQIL
Summary of the method: as §1

[10] = target: ETV1 (Homo sapiens, UniProt P50549 1-477); conditions: protein: recombinant; tags: N-terminal GST; dsDNA, one strand shown
Sequence of ETV1 (P50549 whole entry): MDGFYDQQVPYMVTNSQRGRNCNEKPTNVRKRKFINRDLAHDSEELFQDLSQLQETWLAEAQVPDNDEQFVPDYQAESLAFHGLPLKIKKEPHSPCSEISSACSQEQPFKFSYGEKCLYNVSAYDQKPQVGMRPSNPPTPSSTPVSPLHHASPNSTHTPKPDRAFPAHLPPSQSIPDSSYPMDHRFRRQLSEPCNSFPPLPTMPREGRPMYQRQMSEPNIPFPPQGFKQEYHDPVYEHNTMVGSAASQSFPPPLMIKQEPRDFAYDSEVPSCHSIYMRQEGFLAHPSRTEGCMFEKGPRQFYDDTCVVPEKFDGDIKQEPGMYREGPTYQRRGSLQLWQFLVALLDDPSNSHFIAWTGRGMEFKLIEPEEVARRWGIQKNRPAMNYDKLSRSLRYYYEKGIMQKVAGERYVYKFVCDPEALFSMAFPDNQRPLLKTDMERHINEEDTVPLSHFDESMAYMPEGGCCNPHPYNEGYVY
Summary of the method: as §1

[11] = target: T6, ERF (Homo sapiens, UniProt P50548 1-548); conditions: protein: recombinant; tags: N-terminal GST; dsDNA, one strand shown
T6 sequence: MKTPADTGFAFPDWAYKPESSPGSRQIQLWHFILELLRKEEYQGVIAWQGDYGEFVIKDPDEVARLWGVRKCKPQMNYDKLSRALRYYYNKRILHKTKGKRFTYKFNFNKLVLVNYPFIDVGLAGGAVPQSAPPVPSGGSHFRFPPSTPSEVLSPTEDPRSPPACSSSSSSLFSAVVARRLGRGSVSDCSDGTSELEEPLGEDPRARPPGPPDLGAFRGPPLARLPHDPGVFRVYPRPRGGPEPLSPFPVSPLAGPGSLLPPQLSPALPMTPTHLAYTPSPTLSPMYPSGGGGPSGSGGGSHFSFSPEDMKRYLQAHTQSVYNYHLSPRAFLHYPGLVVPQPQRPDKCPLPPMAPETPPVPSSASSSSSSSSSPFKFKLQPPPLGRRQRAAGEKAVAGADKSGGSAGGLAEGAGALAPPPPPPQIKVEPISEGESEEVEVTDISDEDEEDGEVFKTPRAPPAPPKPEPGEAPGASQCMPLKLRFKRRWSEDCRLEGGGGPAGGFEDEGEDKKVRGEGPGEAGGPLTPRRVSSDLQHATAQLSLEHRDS
Summary of the method: as §1

[12] = target: T7, ETV3L (Homo sapiens, UniProt Q6ZN32 1-361); conditions: protein: recombinant; tags: N-terminal GST; dsDNA, one strand shown
T7 sequence: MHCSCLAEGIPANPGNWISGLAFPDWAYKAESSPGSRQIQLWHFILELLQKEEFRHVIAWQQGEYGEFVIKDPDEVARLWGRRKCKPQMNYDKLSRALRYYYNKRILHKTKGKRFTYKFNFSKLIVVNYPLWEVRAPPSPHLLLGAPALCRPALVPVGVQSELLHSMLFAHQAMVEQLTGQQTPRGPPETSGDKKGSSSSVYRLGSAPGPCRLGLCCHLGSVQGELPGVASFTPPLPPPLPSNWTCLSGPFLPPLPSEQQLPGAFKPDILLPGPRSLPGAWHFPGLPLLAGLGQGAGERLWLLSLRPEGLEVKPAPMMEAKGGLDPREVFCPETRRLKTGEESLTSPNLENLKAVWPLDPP
Summary of the method: as §1

[13] = target: T8, ETS2 (Homo sapiens, UniProt P15036 1-469); conditions: protein: recombinant; tags: N-terminal GST; dsDNA, one strand shown
T8 sequence: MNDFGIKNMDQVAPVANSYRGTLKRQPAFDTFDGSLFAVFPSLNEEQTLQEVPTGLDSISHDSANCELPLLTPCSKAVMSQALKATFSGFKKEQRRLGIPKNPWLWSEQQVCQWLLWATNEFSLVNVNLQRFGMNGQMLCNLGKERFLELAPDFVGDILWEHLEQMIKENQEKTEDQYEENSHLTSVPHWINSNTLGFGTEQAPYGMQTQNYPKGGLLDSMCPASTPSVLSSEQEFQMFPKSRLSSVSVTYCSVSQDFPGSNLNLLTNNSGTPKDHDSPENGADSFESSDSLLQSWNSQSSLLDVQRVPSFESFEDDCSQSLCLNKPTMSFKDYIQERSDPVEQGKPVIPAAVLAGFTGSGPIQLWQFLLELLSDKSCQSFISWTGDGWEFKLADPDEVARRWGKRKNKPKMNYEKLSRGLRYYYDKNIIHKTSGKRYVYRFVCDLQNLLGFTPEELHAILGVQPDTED
Summary of the method: as §1

[14] = target: T9, SPDEF (Homo sapiens, UniProt O95238 1-335); conditions: protein: recombinant; tags: N-terminal GST; dsDNA, one strand shown
T9 sequence: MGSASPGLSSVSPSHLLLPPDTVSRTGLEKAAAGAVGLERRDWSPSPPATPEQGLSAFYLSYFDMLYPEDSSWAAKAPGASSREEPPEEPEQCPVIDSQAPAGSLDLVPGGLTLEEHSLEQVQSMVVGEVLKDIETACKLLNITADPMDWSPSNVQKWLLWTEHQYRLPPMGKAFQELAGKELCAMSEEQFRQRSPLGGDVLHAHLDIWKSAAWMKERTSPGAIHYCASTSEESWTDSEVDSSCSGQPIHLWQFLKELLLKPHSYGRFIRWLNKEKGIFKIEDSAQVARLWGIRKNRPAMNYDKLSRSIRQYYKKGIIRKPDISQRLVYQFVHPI
Summary of the method: as §1

[15] = target: T10, ETV7 (Homo sapiens, UniProt Q9Y603 1-341); conditions: protein: recombinant; tags: N-terminal GST; dsDNA, one strand shown
T10 sequence: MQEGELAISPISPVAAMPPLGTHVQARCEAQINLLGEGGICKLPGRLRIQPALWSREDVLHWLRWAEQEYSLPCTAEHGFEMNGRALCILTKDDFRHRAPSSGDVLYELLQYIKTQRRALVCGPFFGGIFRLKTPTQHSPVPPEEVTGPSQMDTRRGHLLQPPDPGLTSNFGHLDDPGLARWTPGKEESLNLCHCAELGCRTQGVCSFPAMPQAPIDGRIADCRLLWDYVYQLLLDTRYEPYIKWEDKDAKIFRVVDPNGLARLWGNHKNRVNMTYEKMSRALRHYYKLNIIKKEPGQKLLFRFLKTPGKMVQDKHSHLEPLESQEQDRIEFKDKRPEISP
Summary of the method: as §1

[16] = target: T11, ELF5 (Homo sapiens, UniProt Q9UKW6-2 1-255); conditions: protein: recombinant; tags: N-terminal GST; dsDNA, one strand shown
T11 sequence: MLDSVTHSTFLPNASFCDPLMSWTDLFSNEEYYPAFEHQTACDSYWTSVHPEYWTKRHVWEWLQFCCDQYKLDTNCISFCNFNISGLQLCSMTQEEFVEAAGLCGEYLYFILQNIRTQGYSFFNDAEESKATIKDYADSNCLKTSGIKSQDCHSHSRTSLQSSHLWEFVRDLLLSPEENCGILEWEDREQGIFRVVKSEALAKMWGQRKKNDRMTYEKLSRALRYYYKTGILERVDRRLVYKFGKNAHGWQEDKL
Summary of the method: as §1

[17] = target: T12, ETV3 (Homo sapiens, UniProt P41162-2 1-143); conditions: protein: recombinant; tags: N-terminal GST; dsDNA, one strand shown
T12 sequence: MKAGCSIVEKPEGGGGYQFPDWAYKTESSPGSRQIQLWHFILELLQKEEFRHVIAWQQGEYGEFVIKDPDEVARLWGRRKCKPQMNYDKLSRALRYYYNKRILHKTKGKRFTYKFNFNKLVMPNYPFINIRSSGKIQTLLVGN
Summary of the method: as §1

[18] = target: ETV6 (Homo sapiens, UniProt P41212 1-452); conditions: protein: recombinant; tags: N-terminal GST; dsDNA, one strand shown
Sequence of ETV6 (P41212 whole entry): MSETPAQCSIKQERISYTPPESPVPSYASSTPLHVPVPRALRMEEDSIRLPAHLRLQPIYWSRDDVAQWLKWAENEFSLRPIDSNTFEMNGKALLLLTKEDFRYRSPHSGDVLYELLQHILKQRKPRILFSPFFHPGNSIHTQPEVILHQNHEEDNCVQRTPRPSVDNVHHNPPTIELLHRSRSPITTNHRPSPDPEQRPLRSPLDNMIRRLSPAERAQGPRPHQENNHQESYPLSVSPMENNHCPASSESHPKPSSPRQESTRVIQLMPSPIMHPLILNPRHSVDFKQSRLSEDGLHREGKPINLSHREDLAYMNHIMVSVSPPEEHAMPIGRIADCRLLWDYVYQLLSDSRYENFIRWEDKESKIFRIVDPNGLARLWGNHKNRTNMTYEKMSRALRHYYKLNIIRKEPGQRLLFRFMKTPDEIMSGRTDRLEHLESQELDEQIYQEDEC
Summary of the method: as §1

GCTCCC
binding signal [1]: 1.28 fold enrichment (6-mer frequency, TF over GST control)
binding signal [2]: 1.39 fold enrichment (6-mer frequency, TF over GST control)
binding signal [3]: 1.07 fold enrichment (6-mer frequency, TF over GST control)
binding signal [4]: 1.16 fold enrichment (6-mer frequency, TF over GST control)
binding signal [5]: 1.32 fold enrichment (6-mer frequency, TF over GST control)
binding signal [6]: 1.4 fold enrichment (6-mer frequency, TF over GST control)
binding signal [7]: 1.32 fold enrichment (6-mer frequency, TF over GST control)
binding signal [8]: 1.35 fold enrichment (6-mer frequency, TF over GST control)
binding signal [9]: 1.04 fold enrichment (6-mer frequency, TF over GST control)
binding signal [10]: 1.24 fold enrichment (6-mer frequency, TF over GST control)
binding signal [11]: 1.29 fold enrichment (6-mer frequency, TF over GST control)
binding signal [12]: 1.27 fold enrichment (6-mer frequency, TF over GST control)
binding signal [13]: 1.35 fold enrichment (6-mer frequency, TF over GST control)
binding signal [14]: 1.47 fold enrichment (6-mer frequency, TF over GST control)
binding signal [15]: 1.31 fold enrichment (6-mer frequency, TF over GST control)
binding signal [16]: 1.33 fold enrichment (6-mer frequency, TF over GST control)
binding signal [17]: 1.21 fold enrichment (6-mer frequency, TF over GST control)
binding signal [18]: 1.25 fold enrichment (6-mer frequency, TF over GST control)
